# High-throughput results deposited in PubChem by The Scripps Research Institute Molecular Screening Center.
# MITF primary: human MITF inhibition, primary screen. O75030. AlphaScreen MITF homodimerization, bead proximity signal. inhibition, % at 2.6 µM. hit rate 0.91% among 650,000. AID 1259374; in the data active = inhibition above about 50%;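 note: 0% = vehicle wells with protein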
# TEAD-YAP inh: TEAD-YAP interaction inhibition. inhibition, % at 9.12 µM. AID 1259422. hit rate 1.4% among 640,000. HEK-TIYL cells, TEAD-Gal4/YAP UAS-luciferase luminescence; in the data active = inhibition above about 32%;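 note: 0% = median of test compound wells and 100% = reference inhibitor wells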
# GPR151 activ: activates the human receptor GPR151; PathHunter beta-arrestin GPR151 cells, luminescence; hit rate 1% among 650,000; Q8TDV0; activation, % at 11.2 µM; in the data active = activation above about 4.9%;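 note: 0% = median of compound wells and 100% = cells with positive control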
# Target sequence (Q8TDV0 whole entry, looked up): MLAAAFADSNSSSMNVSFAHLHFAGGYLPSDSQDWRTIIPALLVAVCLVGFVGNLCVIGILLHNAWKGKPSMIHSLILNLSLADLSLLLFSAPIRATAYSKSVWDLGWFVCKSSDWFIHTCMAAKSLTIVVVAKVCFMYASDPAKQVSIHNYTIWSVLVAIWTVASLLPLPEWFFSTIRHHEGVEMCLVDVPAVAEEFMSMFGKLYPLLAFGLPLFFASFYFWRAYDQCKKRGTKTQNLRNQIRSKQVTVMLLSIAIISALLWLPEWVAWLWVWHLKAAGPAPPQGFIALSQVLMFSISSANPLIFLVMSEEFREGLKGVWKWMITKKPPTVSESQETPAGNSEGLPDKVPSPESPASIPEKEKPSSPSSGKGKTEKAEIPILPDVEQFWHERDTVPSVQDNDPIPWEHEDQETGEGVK
# FBW7 act: human FBW7 E3 ligase activation, primary screen; AlphaScreen FBW7–phospho-cyclin E peptide binding, activator screen; normalized activity (activation), % at 26.1 µM; hit rate 0.13% among 650,000; AID 1259310; in the data active = normalized activity above about 1.9%;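 note: purified mutant Fbw7 with reduced substrate affinity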
# An asterisk follows results filed as active; / = no result shown; ! = not active in a repeat. The list is not random: actives were taken first. Their share in the collection is about 3.5%.
SMILES,MITF primary,TEAD-YAP inh,GPR151 activ,FBW7 act
COc1ccc2cc3c(N)nn(C(=O)c4ccncc4)c3nc2c1,-21,22,1,0
CCOC(=O)NC(Nc1nc(C2CC2)cs1)(C(=O)OCC)C(F)(F)F (configuration not stated),2,2,-1,0
Cc1cccc(/C=C2\N=C(c3cccc(C)c3)OC2=O)c1,2,-26,1,0
CCOC(=O)C1(CC2CCCCO2)CCN(C(=O)Cn2nc(C)nc2C)CC1 (configuration not stated),4,-4,1,0
COc1cc(COc2cccc3ccc(N4CCN(C(=O)c5ccco5)CC4)nc23)cc(OC)c1,-1,35*,0,0
C[n+]1ccccc1NCCCN1CCOCC1,-4,3,-1,3.8*
O=C(Nc1cc(C(=O)N2CCN(c3ccc([N+](=O)[O-])cc3)CC2)ccc1N1CC2CC(C1)c1cccc(=O)n1C2)c1cccs1 (configuration not stated),8,3,0,0
CCc1c(-c2ccccc2)n(CCO)c2nc3c(c(=O)n(C)c(=O)n3C)n12,18,64*,2,0
Cc1c(C(N)=O)sc2ncn(Cc3ccc(F)cc3)c(=O)c12,-1,-2,0,0
c1ccc(-c2cc(NCCCN3CCOCC3)nc(-c3ccccn3)n2)nc1,117*,64*,-1,-1
O=[N+]([O-])c1ccc(Br)c2ccncc12,19,62*,4,0
O=C(Cc1ccc(N2CCC(N3CCSCC3)CC2)cc1)NCCc1cccc(F)c1,8,12,1,0
COc1ccccc1NC(C)C(=O)N/N=C/c1cccc(OC)c1O (configuration not stated),21,16,0,0
COc1cccc(CC2(C3CCN(Cc4cccnc4)CC3)NC(=O)N(C)C2=O)c1 (configuration not stated),-5,-2,1,0
CC(C)CC(NC(=O)c1ccco1)c1nc2cccnc2n1C(C)C (configuration not stated),-2,9,-1,0
O=C1c2cccc3cccc(c23)C(=O)N1Cc1ccco1,16,-4,-2,0
O=C(NCc1ccccc1)/C(=C\C=C\c1ccccc1)NC(=O)c1ccc([N+](=O)[O-])cc1,4,56*,-1,0
c1ccc(-c2nc3ccc(Cc4ccc5nc(-c6ccccn6)[nH]c5c4)cc3[nH]2)nc1,27,34*,0,0
O=C(CC1(c2ccccc2)CC(=O)N(Cc2ccncc2)C1=O)N1CCCCCCC1 (configuration not stated),0,-9,0,0
COc1ccc(/C=C2\Oc3cc(OC(=O)c4ccncc4)ccc3C2=O)cc1,27,68*,-2,0
Cc1ncn(-c2ccc(Nc3nccc(-c4ccc(C#N)c(NC(C)C)c4)n3)cc2)n1,1,48*,0,0
Cc1cccc(Nc2nc3nonc3nc2Nc2ccccc2I)c1,10,87*,1,0
CC1=NN(c2cccc(C(=O)O)c2)C(=O)/C1=C/c1ccc(C)o1,19,29,0,0
Nc1nc(NCCOc2ccccc2)cc(-c2ccccc2)n1,19,41*,1,0
O=C(CCl)Nc1ccc(Cl)c(C(F)(F)F)c1,-1,39*,2,0
SMILES,MITF primary,TEAD-YAP inh,GPR151 activ,FBW7 act
COc1cccc(C2C(C#N)=C(N)Oc3n[nH]c(-c4ccc5ccccc5c4)c32)c1 (configuration not stated),-3,-2,1,-1
CN(C)C(=O)C(=O)Nc1ccc(Cl)c(C(=O)N2CCC(Oc3ccc(F)cc3)CC2)c1,8,47*,0,0
COc1ccccc1N1CCN(CC(O)COc2cccc3ccccc23)CC1 (configuration not stated),12,38*!,0,0
c1nc(N2CCCCCC2)c2nc3n(c2n1)CCCCC3,-7,-1,1,0
COC(=O)c1ccc2nc(Nc3nc4ccc(OC)cc4s3)sc2c1,-3,49*,1,0
Cc1ccc(O)c(/C=N/NC(=O)c2ccccn2)c1,57*,-13,-4,-1
COc1cc(/C=C2/C(=O)N(c3cccc(C(=O)O)c3)N=C2C)cc2sc(=O)oc12,61*,-8,-1,-1
CCOc1ccccc1-c1cc(C(=O)N/N=C(/C)c2cccc(O)c2)[nH]n1,9,52*,0,1
O=C(CN1CCCC(c2nc3ccccc3[nH]2)C1)N1CCCc2ccccc21 (configuration not stated),0,6,2,0
CC(C)(C)C(=O)NCC1Cc2cccc(-c3ccc(S(C)(=O)=O)cc3)c2O1 (configuration not stated),18,-7,0,0
C=CCN1C(=O)C(C)(C)COc2cc(NC(=O)CC(C)C)ccc21,0,-5,1,0
c1cc(-n2cnc3c(Nc4ccc5c(c4)OCO5)nc(NCCN4CCOCC4)nc32)cs1,22,44*,-2,0
COc1cccc(C2CC(c3ccc(F)cc3)Nc3ncnn32)c1 (configuration not stated),14,1,1,1
O=C(c1cccc(C(=O)N2CCN(Cc3ccccc3)CC2)c1)N1CCN(Cc2ccccc2)CC1,-4,16,-1,0
NC(=O)c1ccc(-c2ncc(C(=O)NCc3ccccc3)s2)cc1,-4,-3,1,0
CCOC(=O)c1c(NC(=O)Cc2ccccc2)sc(C(=O)Nc2ccccc2C)c1C,5,0,2,0
O=[N+]([O-])c1ccccc1/C=C/CN1CCSCC1,40,-6,1,0
Cc1ccc2onc(CNC(=O)N3CCN(c4cccc(Cl)c4)CC3)c2c1,2,10,-1,0
COc1ccc(NC(=O)c2cc(CC(C)C)on2)c(OC)c1,-2,-9,1,0
Cc1ccc(NC(=O)C2CCCc3sc(NC(=O)c4ccccc4)nc32)c(C)c1 (configuration not stated),17,-47,0,0
CN(C)c1ccc(/C=N/Nc2nc3ccccc3o2)cc1,13,55*,-4,0
C/C(=N\NC(=O)COc1ccc(Cl)cc1C)c1cccs1,26,1,-1,0
Cc1ccc(/C(C#N)=C\c2ccc3c(c2)OCCO3)cc1,-7,56*,-4,0
COC(=O)c1c(N)ncn1-c1ccccc1,-21,7,-1,0
CCCOc1ccc(CSc2n[nH]c(C)n2)cc1,-5,82*,-3,0
COc1ccc(C(=O)Nn2c(SCC(=O)Nc3ccc(C)cc3)nc3ccccc3c2=O)cc1,-5,88*,-1,0
